# Experimental data: PubChem BioAssay (EPA / NIEHS)
# Inconclusive results are not listed. The source made the active and inactive calls. How the source made its calls: active means hit-call score of the fitted dose curve at least 0.9, where 1 is the maximum; inconclusive means response in the unintended direction; inactive means score below 0.9.
# Legend:
# [1] = ACEA_AR_agonist_AUC_viability: ACEA Biosciences xCELLigence Real-Time Cell Analysis on Androgen Receptor Agonism for Viability (AID 2283775);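 on AC50: viability read 80 hours after compound addition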
# Method in brief: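 Viability endpoint from xCELLigence impedance in 22Rv1 prostate cells at 80 h. Eight-point series, 100 uM maximum final.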
# [2] = ACEA_AR_antagonist_AUC_viability: ACEA Biosciences xCELLigence Real-Time Cell Analysis on Androgen Receptor Antagonism for Viability (AID 2283776);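 further: 22Rv1 human prostate cancer cells growing on impedance electrode plates; area under impedance growth curve at 80 h after dosing as viability; hits lower the growth signal relative to DMSO meaning cytotoxicity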
# Method in brief: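 22Rv1 prostate cells, continuous dosing up to 100 uM final (0.5% DMSO max), duplicate plates. Growth measured by impedance; AUC at 80 h, loss of signal vs DMSO.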
# [3] = ACEA_ER_AUC_viability: ACEA Biosciences xCELLigence Real-Time Cell Analysis on Estrogen Receptor Agonism for Viability (AID 2283782);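 further: hit means loss of impedance signal meaning reduced cell growth or viability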
# Method in brief: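 Viability endpoint: reduced impedance area under the curve relative to DMSO, recorded by real-time electrode sensing over ~80 h of continuous exposure. Duplicate plates of T47D in hormone-depleted medium; eight concentrations, 1:4 dilutions, 100 uM maximum.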
# AR (gene 367) [4] = biological target: AR (gene 367) (UniProt P10275); assay: ACEA_AR_antagonist_80hr: ACEA Biosciences xCELLigence Real-Time Cell Analysis on Androgen Receptor Antagonism for Proliferation (AID 2283787);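 further: 22Rv1 human prostate cancer cells with growth followed by electrical impedance; hits lower the impedance growth signal relative to DMSO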
# Sequence of AR (gene 367) (P10275 whole entry, looked up): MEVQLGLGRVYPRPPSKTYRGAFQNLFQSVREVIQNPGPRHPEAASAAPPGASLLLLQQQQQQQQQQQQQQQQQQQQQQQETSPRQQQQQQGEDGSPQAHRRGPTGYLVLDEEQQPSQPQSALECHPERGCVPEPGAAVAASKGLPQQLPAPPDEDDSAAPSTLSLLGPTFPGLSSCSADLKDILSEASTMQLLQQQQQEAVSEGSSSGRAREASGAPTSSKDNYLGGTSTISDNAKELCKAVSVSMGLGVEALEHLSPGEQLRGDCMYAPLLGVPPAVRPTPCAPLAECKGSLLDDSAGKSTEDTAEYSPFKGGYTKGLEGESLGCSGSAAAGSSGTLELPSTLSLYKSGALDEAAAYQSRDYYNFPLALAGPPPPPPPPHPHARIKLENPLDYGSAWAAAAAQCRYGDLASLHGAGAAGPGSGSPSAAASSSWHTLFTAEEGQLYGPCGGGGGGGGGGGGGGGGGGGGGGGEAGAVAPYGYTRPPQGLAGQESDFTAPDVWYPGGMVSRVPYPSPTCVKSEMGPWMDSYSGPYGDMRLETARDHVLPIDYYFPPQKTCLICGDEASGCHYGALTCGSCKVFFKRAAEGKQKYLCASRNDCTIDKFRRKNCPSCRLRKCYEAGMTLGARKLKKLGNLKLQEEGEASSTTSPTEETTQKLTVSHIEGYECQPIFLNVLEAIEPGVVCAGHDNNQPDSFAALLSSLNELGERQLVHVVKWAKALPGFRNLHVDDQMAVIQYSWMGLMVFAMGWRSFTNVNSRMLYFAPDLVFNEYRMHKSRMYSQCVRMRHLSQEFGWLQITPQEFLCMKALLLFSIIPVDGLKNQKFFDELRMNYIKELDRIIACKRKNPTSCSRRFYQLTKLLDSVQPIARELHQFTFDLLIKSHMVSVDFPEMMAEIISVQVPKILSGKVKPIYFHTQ
# Method in brief: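 Impedance-based real-time growth of 22Rv1 prostate cells, read 80 h after dosing. Eight concentrations, 1:4 series, top 100 uM final (0.5% DMSO), n = 2; signal decrease scored against DMSO.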
# AR (gene 367) [5] = biological target: AR (gene 367) (UniProt P10275); assay: ACEA_AR_agonist_80hr: ACEA Biosciences xCELLigence Real-Time Cell Analysis on Androgen Receptor Agonism for Proliferation (AID 2283783);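 further: hits increase impedance growth signal above DMSO baseline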
# Method in brief: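 Eight concentrations, 1:4 serial dilution from a 100 uM final top, in biological duplicate. Impedance-based real-time growth of 22Rv1 cells after overnight baseline, recorded hourly and read at 80 hours. Controls: testosterone, MG132, assay media.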
# [6] = STM_H9_NormalizedViability: Cytotoxicity Assessment at 120 hours in the Stemina devTOX quickPredict H9 human embryonic stem cell (hESC)-based Assay (AID 2283784)
# Method in brief: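 Here, H9 cells received test compound with daily medium renewal. Each plate included methotrexate references (1uM, 5 nM), 0.1% DMSO and media blanks; CellTiter-Fluor RFU was normalized to DMSO.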
smiles,measurement,setting,value
CCCCCCC(CCCCCCCCCCC(=O)OCC(COC(C)=O)OC(C)=O)OC(C)=O (centres undefined),outcome,[1],inactive
same,outcome,[2],inactive
COC(=O)CCC(=O)OC,outcome,[1],inactive
same,outcome,[2],inactive
same,outcome,[3],inactive
CCCCCCC(C=O)=Cc1ccccc1,AC50,[1],76.7 µM (active)
same,AC50,[2],78.5 µM (active)
same,AC50,[3],74.7 µM (active)
O=C(N[C@@H](c1ccccc1)[C@@H]1CCCCN1)c1cccc(C(F)(F)F)c1Cl,AC50,[1],55.8 µM (active)
same,AC50,[2],39.5 µM (active)
same,AC50,[3],15.3 µM (active)
CC(C)COC(=O)CCCCC(=O)OCC(C)C,outcome,[1],inactive
same,outcome,[2],inactive
same,outcome,[3],inactive
CC(N)=O,outcome,[1],inactive
same,outcome,[2],inactive
same,outcome,[3],inactive
CCCCOC(=O)CCCCC(=O)OCCCC,outcome,[1],inactive
same,outcome,[2],inactive
COc1ccc(C(=O)Nc2nc3ccccc3c(NCc3ccccc3)c2C#N)cc1,AC50,[1],24 µM (active)
same,AC50,[2],23.5 µM (active)
same,outcome,[3],inactive
NC=O,outcome,[1],inactive
same,outcome,[2],inactive
CN(C)C(=O)NC1(c2ccccc2)CCN(CC[C@@]2(c3ccc(F)c(F)c3)CN(C(=O)c3ccccc3)CCO2)CC1,AC50,[1],47 µM (active)
same,outcome,[2],inactive
same,AC50,[3],25.4 µM (active)
CC(=O)S[C@H](C(=O)N[C@H]1Cc2ccccc2[C@H]2CCC[C@@H](C(=O)O)N2C1=O)C(C)C,outcome,[1],inactive
same,outcome,[2],inactive
same,outcome,[3],inactive
O=C(O)CN(CC(=O)O)CC(=O)O,outcome,[1],inactive
same,outcome,[2],inactive
same,outcome,[3],inactive
CCCC[C@H]1CN(CC2CCOCC2)C(=O)OC12CCN(C1(C)CCN(C(=O)c3c(C)ncnc3C)CC1)CC2,outcome,[1],inactive
same,outcome,[2],inactive
CC(C)(O)c1ccc(CNC(=O)c2cccnc2Oc2ccc(F)cc2)cc1,outcome,[1],inactive
same,outcome,[2],inactive
O=C1NC(=O)C(c2ccccc2)(c2ccccc2)N1,AC50,[1],33.6 µM (active)
same,AC50,[2],28.7 µM (active)
same,outcome,[3],inactive
CCCCC(CC)COC(=O)CCCCCCCC(=O)OCC(CC)CCCC (centres undefined),outcome,[1],inactive
same,outcome,[2],inactive
CC(=O)O,outcome,[1],inactive
same,outcome,[2],inactive
COc1ccc(OC(F)(F)F)cc1CN[C@H]1CCCN[C@H]1c1ccccc1,AC50,[1],65.5 µM (active)
same,AC50,[2],67 µM (active)
same,AC50,[3],14.9 µM (active)
NC1CCCCC1,outcome,[1],inactive
same,outcome,[2],inactive
same,outcome,[3],inactive
O=C(O)CC(O)(CC(=O)O)C(=O)O,outcome,[1],inactive
same,outcome,[2],inactive
same,outcome,[3],inactive
Cn1cnc2c1c(=O)[nH]c(=O)n2C,outcome,[1],inactive
same,outcome,[2],inactive
Cc1cn([C@H]2C=C[C@@H](CO)O2)c(=O)[nH]c1=O,outcome,[1],inactive
same,AC50,[2],19.7 µM (active)
same,outcome,[3],inactive
CCCCc1nc2cccnc2n1Cc1ccc(-c2ccccc2-c2nnn[nH]2)cc1,AC50,[1],50 µM (active)
same,AC50,[2],50 µM (active)
CN(C)CCCN(C)CCCN(C)C,outcome,[1],inactive
same,outcome,[2],inactive
same,outcome,[3],inactive
CO[C@@H]1COCC[C@@H]1N[C@@H]1CC[C@@](C(=O)N2CCc3ncc(C(F)(F)F)cc3C2)(C(C)C)C1,outcome,[1],inactive
same,outcome,[2],inactive
same,AC50,[3],21.3 µM (active)
CC1(C)C(=O)NC(=O)N1CO,outcome,[1],inactive
same,outcome,[2],inactive
same,outcome,[3],inactive
CN(C)C(=O)NC1(c2ccccc2)CCN(CCC[C@]2(c3ccc(Cl)c(Cl)c3)CCCN(C(=O)c3ccccc3)C2)CC1,AC50,[1],16.2 µM (active)
same,AC50,[2],16.7 µM (active)
same,AC50,[3],14.6 µM (active)
OCC(CO)n1cnc(-c2ccc(F)cc2)c1-c1ccnc(Oc2ccccc2)n1,outcome,[1],inactive
same,AC50,[2],21.1 µM (active)
same,outcome,[3],inactive
O=C1CCCCC1,outcome,[1],inactive
same,outcome,[2],inactive
same,outcome,[3],inactive
same,outcome,AR (gene 367) [4],inactive
CCc1cc(C2=C(C(=O)O)N(c3ccccc3C(F)(F)F)S(=O)(=O)c3ccccc32)cc2c1OCO2,outcome,[1],inactive
same,AC50,[2],25 µM (active)
same,AC50,[3],15.8 µM (active)
O=NO,outcome,[2],inactive
same,outcome,[3],inactive
C=CCc1ccc(OC)c(OC)c1,outcome,[3],inactive
CSc1ccc(Oc2ccc(S(N)(=O)=O)cc2CN(C)C)cc1C,AC50,[1],65.2 µM (active)
same,AC50,[2],50 µM (active)
same,AC50,[3],50 µM (active)
same,AC50,AR (gene 367) [4],62.4 µM (active)
CCC(C)N(C)C(=O)c1cc2ccccc2c(-c2ccccc2Cl)n1 (centres undefined),AC50,[1],45.7 µM (active)
same,AC50,[2],40.9 µM (active)
same,outcome,[3],inactive
same,outcome,AR (gene 367) [5],inactive
same,outcome,[6],inactive
same,AC50,AR (gene 367) [4],46.4 µM (active)
CN(C)CCCN1c2ccccc2Sc2ccc(Cl)cc21,AC50,[1],22.2 µM (active)
same,AC50,[3],13.1 µM (active)
same,AC50,[6],3.22 µM (active)
NC(=Nc1ccccc1)Nc1ccccc1,outcome,[1],inactive
same,outcome,[2],inactive
same,AC50,[3],1.79 µM (active)
same,outcome,[6],inactive
COC(=O)CCCC(=O)OC,outcome,[2],inactive
CC(=O)[C@@]1(O)CC[C@H]2[C@@H]3CCC4=CC(=O)CC[C@]4(C)[C@H]3CC[C@@]21C,outcome,[2],inactive
same,outcome,[6],inactive
CCCCC(CC)CO (centres undefined),outcome,[2],inactive
CC(=O)CC(c1ccccc1)c1c(O)c2ccccc2oc1=O (centres undefined),outcome,[1],inactive
same,outcome,[2],inactive
same,outcome,[3],inactive
same,outcome,[6],inactive
CCc1nc(N)nc(N)c1-c1ccc(Cl)cc1,AC50,[1],50 µM (active)
same,AC50,[2],50 µM (active)
same,AC50,[6],33.9 µM (active)
CCCCCCCCCCCCCCCCO,outcome,[1],inactive
same,outcome,[2],inactive
same,outcome,[3],inactive
same,outcome,[6],inactive
CC(C)c1cccc(C(C)C)c1,outcome,[2],inactive
same,outcome,[3],inactive
O=[Si]=O,outcome,[2],inactive
N[C@@H](Cc1c[nH]c2ccccc12)C(=O)O,outcome,[1],inactive
same,AC50,[2],9.92 µM (active)
same,outcome,[3],inactive
same,outcome,[6],inactive
CC1=C(C)S(=O)(=O)CCS1(=O)=O,AC50,[1],82.6 µM (active)
same,AC50,[2],88.8 µM (active)
same,outcome,[3],inactive
same,outcome,AR (gene 367) [5],inactive
same,AC50,AR (gene 367) [4],79.6 µM (active)
